Results on 21 compounds are retold here after PubChem BioAssay (Tox21).

Each structure is given as a SMILES string. “And” between values parts separate entries of the source, which are not always exact repeats. Equal values may be shown once. Inconclusive results are not listed. A number with no mark means an inactive call. The source made the active and inactive calls. The call rests on the fitted dose curve; in most records, active means well fitted curve in the direction sought with a large enough effect in the repeat runs; inconclusive means weak or mixed curves; inactive means no such curve, though single readings can be large; an effect the other way counts as inactive or inconclusive.

Test [1] can be described thus: A CellTox Green Cytotoxicity Assay to monitor cytotoxicity in HEK293 cells - 40 hour (AID 1224871). Further: nearly all actives have a fitted effect of over 45% in size. In a few lines:
(§1)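 Dead-cell fluorescence measured kinetically: asymmetric cyanine dye, HEK293, 600 cells/well, 5 h settle, 23 nL cpd/DMSO, 37 C, reads 0–40 h every 8 h.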

The nature of test [2]: qHTS RealTime-Glo MT Cell Viability Assay in HEK293 cells - 16 hour (AID 1224872). Further: nearly all actives have a fitted effect of over 50% in size. Further: potency means the concentration at half of the fitted maximal effect. In short, it runs like this:
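Luminescence generated by NanoLuc from substrate produced by living HEK293 cells served as the viability signal. Each value reflects the reading at its stated time point during continuous 40 h compound exposure at 37 C.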

Test [3] in a line: qHTS RealTime-Glo MT Cell Viability Assay in HEK293 cells - 40 hour (AID 1224874). Further: nearly all actives have a fitted effect of over 50% in size. Further: potency means the concentration at half of the fitted maximal effect. Particulars: RealTime-Glo luminescence; max response: hits give low values. In short, it runs like this:
(§2)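 600 HEK293 cells per well, dispensed already mixed with RealTime-Glo MT reagents. Compound dosing came 5 h later. The same wells were read for luminescence at 0, 8, 16, 24, 32 and 40 h of exposure at 37 C.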
(In general: qHTS replaces the single test concentration by a dilution series.)

The nature of test [4]: A CellTox Green Cytotoxicity Assay to monitor cytotoxicity in HEK293 cells - 24 hour (AID 1224875). Further: series mostly up to about 77 µM; nearly all actives have a fitted effect of over 45% in size. In short, it runs like this: as §1
The nature of test [5]: A CellTox Green Cytotoxicity Assay to monitor cytotoxicity in HepG2 cells - 16 hour (AID 1224876). Further: nearly all actives have a fitted effect of over 45% in size. In short, it runs like this:
(§3)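 First, HepG2 cells (600/well) mixed with reagent were plated; second, after 5 h at 37 C they received compounds via pintool; third, fluorescence was measured at 0 h through 40 h at 8 h intervals.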

Test [6] can be described thus: qHTS RealTime-Glo MT Cell Viability Assay in HepG2 cells - 32 hour (AID 1224877). Further: nearly all actives have a fitted effect of over 55% in size. Further: potency means the concentration at half of the fitted maximal effect. In a few lines: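 Tox21 10K library screened in qHTS format on HepG2 cells carrying RealTime-Glo reagents. Compounds were added after a 5 h preincubation, and the luminescent signal from continuous culture was measured repeatedly during 40 h treatment.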
Test [7] in a line: A CellTox Green Cytotoxicity Assay to monitor cytotoxicity in HepG2 cells - 24 hour (AID 1224878). Further: nearly all actives have a fitted effect of over 45% in size. In a few lines: as §3
A short description of test [8]: A CellTox Green Cytotoxicity Assay to monitor cytotoxicity in HepG2 cells - 40 hour (AID 1224879). Further: nearly all actives have a fitted effect of over 40% in size. Further: potency means the concentration at half of the fitted maximal effect. In short, it runs like this:
as §3

Test [9] in a line: qHTS RealTime-Glo MT Cell Viability Assay in HEK293 cells - 0 hour (AID 1224880). In short, it runs like this: as §2
Test [10] can be described thus: qHTS RealTime-Glo MT Cell Viability Assay in HepG2 cells - 8 hour (AID 1224873). Further: nearly all actives have a fitted effect of over 55% in size. In a few lines: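 HepG2 cells mixed with RealTime-Glo MT reagents (NanoLuc plus cell-permeant prosubstrate) were seeded at 600 cells/well, incubated 5 h at 37 C/5% CO2, then pinned with compounds in DMSO; nonlytic luminescence tracked viability during 40 h treatment.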
On the % scale 0 is the no-effect control and ±100 the full control effect.

Take `CCCN1C=CN(C)C1`: the Potency entry in test [1], in test [2], in [4], in [5], in [6] and in test [7] was “inactive” each time. Also, the Potency result in test [8] and in [9] was “inactive” each time. Also, in test [3], the max response is -1.14% and -1.07%.
For the compound `COC(=O)C(C)Oc1ccc(Oc2ncc(C(F)(F)F)cc2Cl)cc1` (configuration not stated), the Potency entry in test [1], in test [10], in [4], in test [5], in [6] and in [7] was “inactive” in each case. Moreover, the Potency result in [8] and in test [9] was “inactive” each time. Besides, the max response in test [3] was -25%.
As to `CCC/C=C/C=O`, the Potency entry in test [1], in [2], in [4], in test [5], in test [6] and in test [7] was “inactive” in each case. The Potency result in test [8] and in test [9] was “inactive” each time. Further, in test [3], the max response is -4.27% and 1.77%.
On to `Cc1cccc(Nc2ccccc2C(=O)O)c1C`, for which the Potency result in test [1], in test [2], in test [6], in test [7], in test [8] and in test [9] was “inactive” in each case. Moreover, the max response in test [3] was -11.8% and 1.92%.
Consider `CC(C)[N+](C)(CCOC(=O)C1c2ccccc2Oc2ccccc21)C(C)C`, for which the Potency result in test [1], in test [2], in test [5], in [6], in test [7] and in test [8] was “inactive” each time. Moreover, the Potency entry in test [9] is “inactive”. Besides, the max response in [3] was -23.6% and -15.1%.
Consider `CCCCCC1C(=O)CCC1CC(=O)OC` (configuration not stated), for which the Potency entry in test [1], in [2], in [5], in [6], in test [7] and in test [8] was “inactive” throughout. Moreover, the Potency result in test [9] was “inactive”. Besides, the max response in [3] was 0.863% and -10.7%.
Regarding `Nc1ccc(O)c(N)c1`, the Potency result in [1], in test [2], in test [5], in test [6], in test [7] and in test [8] was “inactive” in each case. In addition, the max response in test [3] is -10.8% and -11.4%.
For the compound `CC1(C)O[C@@H]2C[C@H]3[C@@H]4C[C@H](F)C5=CC(=O)C=C[C@]5(C)[C@@]4(F)[C@@H](O)C[C@]3(C)[C@]2(C(=O)CO)O1`, the Potency entry in test [1], in test [2], in test [6], in test [7] and in [8] was “inactive” each time. Further, in test [3], the max response was -29.2% and -4.18%.
In the case of `[O-]/[N+](=N\O)c1ccccc1`, the Potency result in test [1], in [2], in test [4], in test [5], in test [6] and in test [7] was “inactive” throughout. For the same compound, the Potency result in test [8] and in test [9] was “inactive” each time. Moreover, the max response in test [3] is 2.42% and -11.8%.
Turning to `CC1=CC(C)(C)Nc2ccccc21`, the Potency result in test [2], in test [10], in test [5], in test [6], in test [7] and in test [8] was “inactive” throughout. The Potency entry in [9] is “inactive”. For the same compound, in test [3], the max response is 5.64% and -19.8%.
Consider `CC1(C)NC(=O)N(c2ccc([N+](=O)[O-])c(C(F)(F)F)c2)C1=O`, for which the Potency entry in [1], in [10], in test [4], in test [6], in test [7] and in test [8] was “inactive” each time. For the same compound, the Potency result in test [9] was “inactive”. Besides, the Potency in test [3] was 24.5 µM (active).
As to `CC/C(=C(/CC)c1ccc(O)cc1)c1ccc(O)cc1`, the Potency entry in test [1], in test [4], in test [5], in test [6], in test [7] and in [8] was “inactive” throughout. Besides, the Potency entry in test [9] is “inactive”. For the same compound, the Potency in test [2] was 15.4 µM (active) and 30.9 µM (active); in [3] it was 12.2 µM (active) and 27.5 µM (active) and 19 µM (active).
For `O=C(O)COCCN1CCN(C(c2ccccc2)c2ccc(Cl)cc2)CC1` (configuration not stated), the Potency result in test [1], in test [2], in test [5], in test [6], in test [7] and in [8] was “inactive” each time. For the same compound, in test [9], the Potency entry is “inactive”. The max response in test [3] was 5.07% and 2.04%.
With `C[C@]12CC[C@@H]3c4ccc(O)cc4CC[C@H]3[C@@H]1CC[C@H]2O`, the Potency entry in [1], in test [10], in test [4], in test [5], in [6] and in test [7] was “inactive” in each case. Also, the Potency result in [9] is “inactive”. Also, the Potency in [3] is 5.59 µM (active) and 15.5 µM (active); in test [8], 9.94 µM (active) and 34.7 µM (active).
`C=CC(=O)OCCCC`: the Potency entry in [1], in test [2], in test [5], in test [6], in [7] and in test [8] was “inactive” each time. The Potency entry in test [9] was “inactive”. Further, the max response in test [3] is 6.68% and 3.94%.
`COC(=O)CC(=O)OC`: the Potency result in [1], in test [2], in test [6], in test [7], in test [8] and in test [9] was “inactive” in each case. In test [3], the max response was 2.65% and 1%.
In the case of `CC(=O)Oc1c(C)c(C)c2c(c1C)CC[C@@](C)(CCC[C@H](C)CCC[C@H](C)CCCC(C)C)O2`, the Potency entry in [1], in [2], in test [4], in test [5], in test [6] and in test [7] was “inactive” in each case. For the same compound, the Potency result in test [8] and in test [9] was “inactive” throughout. Further, the max response in test [3] was 0.83% and -4.95%.
Regarding `CC[C@]12CCCN3CCc4c(n(c5ccccc45)[C@@](O)(C(=O)OC)C1)[C@@H]32`, the Potency entry in [1], in test [2], in test [4], in test [5], in test [6] and in test [7] was “inactive” in each case. Further, the Potency result in test [8] and in [9] was “inactive” in each case. The max response in test [3] is -23.5%.
Turning to `CC(C)=CCO`, the Potency result in test [1], in test [2], in test [5], in test [6], in [7] and in test [8] was “inactive” in each case. Further, the Potency entry in test [9] was “inactive”. In addition, the max response in [3] was 4.01% and 0.683%.
Take `IC(I)I`: the Potency entry in test [1], in [2], in [4], in test [5], in [7] and in test [8] was “inactive” each time. Besides, the Potency entry in test [9] was “inactive”. For the same compound, the max response in test [3] was 7.94% and 2.04%. For the same compound, the Potency in test [6] was 24.5 µM (active) and 17.4 µM (active).
In the case of `C=CN1CCCC1=O`, the Potency result in [1], in test [2], in test [4], in test [6], in test [7] and in [8] was “inactive” throughout. In test [9], the Potency entry is “inactive”. Also, in test [3], the max response was 0.332% and -7.88%.
